Source: PubChem
HIF-2a inh – HIF-2a reporter inhibitors, primary screen, luminescence, 786-0 RCC cells; 0.72% of 360,000 active; inhibition, % at 18.8 µM; 786-0 RCC cells HIF-2a reporter, luciferase luminescence, overnight;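 active = inhibition of the luminescence signal of 40% or more relative to plate controls, in a single-dose primary screen at 18.75 µM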
CF NFkB inh – inhibitors of PAF-induced NF-kB signaling, primary screen, cell-based, GFP fluorescence, uHTS | inhibition, % at 5 µM | 0.86% of 360,000 active | KKLEB NF-kB-GFP reporter, GFP fluorescence overnight;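 active = at least 50% inhibition at 5 µM, scaled per plate between neutral and stimulator controls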;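 note: PAF is a Pseudomonas aeruginosa culture filtrate used as stimulus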
TRPM1 prom inh – inhibitors of MITF-dependent TRPM1 promoter reporter, primary screen, cell-based, SK-MEL-5, single point, luciferase; SK-MEL-5 TRPM1 promoter luciferase, 24 h; inhibition, % at 12.5 µM; 0.83% of 330,000 active; AID 488899, 2010;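 active = mean inhibition across replicates of 60% or more, whatever share of single replicates reaches that level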
KKLEB cytotox – cytotoxicity in KKLEB CF airway cells, primary screen, cytotoxicity control for CF NF-kB inhibitor project, cell-based, uHTS, fluorescence assay plates; KKLEB CF airway cells viability, ATPlite luminescence, overnight; active compounds read low; cells stimulated with P. aeruginosa culture filtrate; activity change (cytotoxicity), % at 5 µM; 0.36% of 360,000 active;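 active = corrected activity change at or below -50% at 5 µM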
Peg3 prom inh – Peg3 promoter-driven luciferase inhibitors, primary screen, cell-based, HeLa, luciferase luminescence | HeLa PEG-Prom luciferase reporter, overnight | inhibition, % at 20 µM | 1.7% of 360,000 active;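 active = inhibition of at least 50% at 20 µM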
B2AR ag – beta2AR agonists driving receptor internalization, primary screen, cell-based, FAP fluorogen, flow cytometry; Beta-2 adrenergic receptor (Homo sapiens), P07550; Am2.2-beta2AR cells; response, % (no concentration beside the values); 0.43% of 340,000 active;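 active = response above a set limit, near 3 SD of response in nonfluorescent compounds, cut at about 42% in these data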
Target sequence (P07550 whole entry, looked up): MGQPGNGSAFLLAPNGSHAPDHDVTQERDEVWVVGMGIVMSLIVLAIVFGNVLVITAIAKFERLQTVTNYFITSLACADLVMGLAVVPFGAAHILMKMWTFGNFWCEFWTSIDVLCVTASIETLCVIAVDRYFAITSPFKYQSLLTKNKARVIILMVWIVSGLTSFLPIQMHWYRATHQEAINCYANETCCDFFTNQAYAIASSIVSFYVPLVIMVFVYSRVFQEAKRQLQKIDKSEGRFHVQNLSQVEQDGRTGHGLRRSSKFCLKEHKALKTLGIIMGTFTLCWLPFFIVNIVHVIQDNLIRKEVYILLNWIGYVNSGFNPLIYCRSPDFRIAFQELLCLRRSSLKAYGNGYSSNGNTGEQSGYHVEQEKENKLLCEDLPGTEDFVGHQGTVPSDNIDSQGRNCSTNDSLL
Each line names hits and unclear results; the compound was inactive in the other large screens. Most compounds without a hit are left out; they make up all but 2.8% or so of the library.

Cc1ccc(C(=O)C2CCNCC2)cc1	none
Cc1ccc(C(=O)Nc2ccc(CC(=O)O)cc2)o1	none
Cc1c(CCC(=O)N[C@@H](CCCNC(N)=O)C(=O)O)c(=O)oc2cc3oc4c(c3cc12)CCCC4	HIF-2a inh 67
Cc1cccc2nc(CSc3ccccc3N)cn12	none
CCCN(C(=O)COC(=O)CCC(=O)c1ccccc1)c1c(N)n(Cc2ccccc2)c(=O)[nH]c1=O	none (no result: TRPM1 prom inh, B2AR ag)
COCCn1c(C)cc(C2=NNC(=Nc3ccc(Cl)cc3Cl)SC2)c1C	none
CCOc1ccc(C(=O)Nc2cc(NC(=O)c3ccc(OCC)c(Cl)c3)cc(C(=O)O)c2)cc1Cl	none
COc1ccc(-c2csc(NC(=O)c3ccccc3NS(=O)(=O)c3ccc(C)cc3)n2)cc1	CF NFkB inh 56.8, KKLEB cytotox -51.7, Peg3 prom inh 55.1
COc1ccc(S(=O)(=O)Nc2ccccc2C(=O)Nc2nc(-c3ccc(F)cc3)cs2)cc1OC	CF NFkB inh 51.7
CCOc1ccc(NC(=O)Nc2cc(OCC(F)(F)F)cc(OCC(F)(F)F)c2)cc1	none
COC(=O)c1cc(NC(=O)/C=C/c2ccc3c(c2)OCO3)cc(C(=O)OC)c1	none
CC(C)C[C@H]1CN(CCCC[C@H]2CNC(=O)C(=O)N2CC2CCCCC2)C(=O)C(=O)N1CCC1CCCCC1	none (no result: CF NFkB inh, TRPM1 prom inh, KKLEB cytotox, Peg3 prom inh, B2AR ag)
O=Cc1nccc2ccccc12	B2AR ag 61
COc1ccc(-c2nn(-c3ccccc3)cc2/C=C/C(=O)OCC(=O)Nc2ccc(C#N)cc2)cc1	B2AR ag 55
COC(=O)[C@@H]1[C@@H](C#N)C2(c3ccccc3-c3ccccc32)N(c2ccc(Cl)cc2)N1C#N	HIF-2a inh 63.6, Peg3 prom inh 109.8
C#CCn1cc(/C=N/NC(=O)COc2cccc3cccnc23)c2ccccc21	none
COc1ncnc2c1oc1nc(CC(C)C)c3c(c12)CCCC3	none
CC(=O)Nc1ccc(-c2ccnc3c2CC(C(=O)Nc2cccc(N(C)C)c2)O3)cc1 (stereo unspecified)	none (no result: TRPM1 prom inh, B2AR ag)
Cc1ccc(CNC(=O)CSc2nc3c(sc4ccccc43)c(=O)n2CCCN2CCCC2)cc1	Peg3 prom inh 109
CCOC(=O)CCCCCC(=O)Nc1ccc2c(c1)C(=O)N([C@@H](C)CO)C[C@H](C)[C@H](CN(C)C(=O)c1ccccc1)OCCCC[C@H](C)O2	none (no result: TRPM1 prom inh, B2AR ag)
CC1=C(CC(=O)c2ccccc2)C(=O)c2ccccc2C1=O	CF NFkB inh 77, TRPM1 prom inh 66
CS(=O)(=O)c1ccc2nc(NC(=O)Cc3ccccc3)sc2c1	none (no result: TRPM1 prom inh)
Cc1ccc(S(=O)(=O)Nc2ccc(F)c(F)c2O)cc1	none (no result: CF NFkB inh, TRPM1 prom inh, KKLEB cytotox, Peg3 prom inh, B2AR ag)
C=CCNC(=O)/C(C#N)=C/c1c(N(Cc2ccccc2)Cc2ccccc2)nc2ccccn2c1=O	Peg3 prom inh 50.0
CCOc1ccc2c(c1)C(C)=CC(C)(C)N2S(=O)(=O)c1ccc(C)cc1	CF NFkB inh 61, TRPM1 prom inh 75
Cc1ccc(C(CNS(=O)(=O)c2ccc(Br)cc2)N2CCN(C)CC2)cc1 (stereo unspecified)	TRPM1 prom inh 80
CCC(=O)N(C1=C(NC(C)C)C(=O)c2ccccc2C1=O)C(C)C	none
CCCn1ncc(CN2CCC(C(=O)Nc3cccc(-c4cccc(F)c4)c3)CC2)c1C	Peg3 prom inh 60
COc1ccc(CC(N)c2csc(NC(=O)c3cc(C(C)(C)C)nn3Cc3ccccc3)n2)cc1 (stereo unspecified)	CF NFkB inh 58, KKLEB cytotox -52, Peg3 prom inh 100 (no result: TRPM1 prom inh, B2AR ag)
CC1=CC(=O)C(C(C)C)=C/C1=C(\c1cc(C(C)C)c(OP(=O)(O)O)cc1C)c1ccccc1C(=O)O	Peg3 prom inh 67
CCCCCCn1cc(CN2CC(N(C)CC)CS2(=O)=O)nn1 (stereo unspecified)	none (no result: CF NFkB inh, TRPM1 prom inh, KKLEB cytotox, Peg3 prom inh, B2AR ag)
COc1ccc(C(=O)COc2ccc3ccc(=O)oc3c2)c(OC)c1	B2AR ag 51
O=[N+]([O-])c1ccc(O)c(Nc2ncnc3ccc(Br)cc23)c1	CF NFkB inh 58
Cc1oc(-c2ccc(Cl)cc2)nc1CN1CCC(C(=O)NCCCN2CCCC(C)C2)CC1 (stereo unspecified)	TRPM1 prom inh 95.9
O=C(Nc1nc(-c2cccc3ccccc23)cs1)c1ccc2c(c1)S(=O)(=O)c1ccccc1C2=O	TRPM1 prom inh 62.7
CC1CCCCN1S(=O)(=O)c1ccc(S(=O)(=O)N2CCN(c3ccccc3)CC2)cc1 (stereo unspecified)	Peg3 prom inh 59
N#Cc1ccc(C#Cc2ccc3oc4ccccc4c(=O)c3c2)cc1	none
CCOc1cc2[nH]c(=S)n(CCc3ccc(OC)c(OC)c3)c(=O)c2cc1OCC	Peg3 prom inh 64.0
O=C(/C=C/c1ccccc1)NC(NC(=S)Nc1cccc(O)c1)C(Cl)(Cl)Cl (stereo unspecified)	none
O=C(NCc1ccc(Cl)cc1)c1ccc(CNc2c(N3CCOCC3)c(=O)c2=O)cc1	none
Cc1cc(N/N=C/c2ccc(N(C)C)cc2)c2ccccc2n1	none
O=C(NC(c1ccc(-c2ccccc2)cc1)c1cnccn1)C1CCN(CCOc2ccc(F)cc2)CC1 (stereo unspecified)	Peg3 prom inh 50 (no result: TRPM1 prom inh, B2AR ag)
Nc1c(C(=O)Nc2ccc(S(=O)(=O)N3CCCC3)cc2)sc2nc3ccc(OC(F)(F)F)cc3cc12	TRPM1 prom inh 82.6
O=C(O)C1Cc2ccccc2CN1S(=O)(=O)c1ccc(Cl)cc1 (stereo unspecified)	CF NFkB inh 59.1, KKLEB cytotox -77.7
Cc1cc(=O)oc2ccc(OCC(=O)N(Cc3ccc(F)cc3)Cc3ccco3)cc12	B2AR ag 60.9
COc1ccccc1-c1sc2ccccc2c1-c1ccc(OCCN2CCCCC2)cc1	Peg3 prom inh 91
COc1cccc2c1C(=O)c1c(O)c3c(c(O)c1C2=O)C[C@](O)(C(C)=O)C[C@H]3O[C@@H]1C[C@@H](N)[C@@H](O)[C@@H](C)O1	CF NFkB inh 64.6, TRPM1 prom inh 88.2, Peg3 prom inh 105.0
COc1ccc(C)cc1Nc1nc(N)c2cc(OC)c(OC)cc2n1	TRPM1 prom inh 74, Peg3 prom inh 84
O=C(NCCN1CCOCC1)c1ccc(Cl)c(Cl)c1	none
COc1ccc(Nc2ccc3c(c2)=NC2(CCCCC2)[N+]=3[O-])cc1	CF NFkB inh 64, TRPM1 prom inh 86, Peg3 prom inh 95
O=C(NCCN1CCN(c2ccccc2)CC1)c1ccc2c(c1)[nH]c(=S)n1c3ccccc3nc21	Peg3 prom inh 50
C=CCNCC(=O)N1N=C(c2ccc3ccccc3c2)CC1c1ccc(OC)cc1 (stereo unspecified)	Peg3 prom inh 66
O=C(CSc1ncnc2c1nnn2-c1ccc(F)cc1)NCC1CCCO1 (stereo unspecified)	none
Oc1ccc(C2C[C@H]3CC[C@@H]2C3)cc1O (stereo partly specified)	HIF-2a inh 54.9
